The record followed here is ChEMBL document CHEMBL2218924, “A broad activity screen in support of a chemogenomic map for kinase signalling research and drug discovery” (Biochem J, 2013).

Each structure is given as a SMILES string.

Sequence of Serine/threonine-protein kinase VRK2 (Homo sapiens) (Q86Y07 whole entry): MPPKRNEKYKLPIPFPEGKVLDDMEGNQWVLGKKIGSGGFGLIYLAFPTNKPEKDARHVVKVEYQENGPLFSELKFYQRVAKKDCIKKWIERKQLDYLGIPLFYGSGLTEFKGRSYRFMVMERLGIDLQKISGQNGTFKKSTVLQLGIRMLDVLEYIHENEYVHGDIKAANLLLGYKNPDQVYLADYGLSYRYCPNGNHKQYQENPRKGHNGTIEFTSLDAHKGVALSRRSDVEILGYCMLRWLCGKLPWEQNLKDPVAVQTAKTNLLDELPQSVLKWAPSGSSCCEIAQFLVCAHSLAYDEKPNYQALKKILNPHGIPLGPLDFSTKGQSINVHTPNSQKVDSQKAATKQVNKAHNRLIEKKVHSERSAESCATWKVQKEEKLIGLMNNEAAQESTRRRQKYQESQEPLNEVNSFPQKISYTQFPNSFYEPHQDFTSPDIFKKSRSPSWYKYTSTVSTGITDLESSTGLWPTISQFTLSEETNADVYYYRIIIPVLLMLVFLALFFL

The first assay addresses Serine/threonine-protein kinase VRK2 (Homo sapiens) (UniProt Q86Y07). Conditions: at 1 µM; call rule not given here.
By residual activity is commonly meant the signal under treatment as a percentage of the control signal. For `c1ccc(-c2n[nH]cc2-c2ccnc3ccccc23)nc1`, the residual activity was 95% (inactive).

As for `Cn1nc2c3c(cccc31)C(=O)c1ccccc1-2`, the residual activity was 92% (inactive).

On to `COc1ccc(CNc2nc(N(CCO)CCO)nc3c2ncn3C(C)C)cc1`, for which the residual activity is 79% (inactive).

For `CO[C@@H]1[C@H](N(C)C(=O)c2ccccc2)C[C@H]2O[C@]1(C)n1c3ccccc3c3c4c(c5c6ccccc6n2c5c31)C(=O)NC4`, the residual activity is 99% (inactive).

Take `C[C@@H](N)[C@H]1CC[C@H](C(=O)Nc2ccncc2)CC1`: the residual activity is 96% (inactive).

With `Cc1cccc(-c2[nH]c(C(C)(C)C)nc2-c2ccc3c(c2)OCO3)n1`, the residual activity is 105% (inactive).

`Cc1cc2ncc(-c3ccccc3)nc2cc1C`: the residual activity is 105% (inactive).

In the case of `O=C1c2ccccc2-[n+]2ccc3c([nH]c4ccccc43)c21`, the residual activity is 93% (inactive).

As for `Cc1ccc(S(=O)(=O)/C=C/C#N)cc1`, the residual activity is 91% (inactive).

Consider `c1ccc2c(-c3ccncc3)c[nH]c2c1`, for which the residual activity was 101% (inactive).

Turning to `Cc1cncc2cccc(S(=O)(=O)N3CCCN(C(=O)CN)C[C@H]3C)c12`, the residual activity was 94% (inactive).

As to `c1ccc(-c2n[nH]c3c2oc2ccccc23)cc1`, the residual activity was 99% (inactive).

`CO[C@H]1C[C@@H]2CC[C@@H](C)[C@@](O)(O2)C(=O)C(=O)N2CCCC[C@H]2C(=O)O[C@H]([C@H](C)C[C@@H]2CC[C@@H](O)[C@H](OC)C2)CC(=O)[C@H](C)/C=C(\C)[C@@H](O)[C@@H](OC)C(=O)[C@H](C)C[C@H](C)/C=C/C=C/C=C/1C`: the residual activity was 97% (inactive).

Take `Nc1cccc(-c2cc3c(Oc4cccc(O)c4)ncnc3[nH]2)c1`: the residual activity is 100% (inactive).

Turning to `COc1ccc(S(=O)(=O)N(CCO)c2ccccc2CN(C)C/C=C/c2ccc(Cl)cc2)cc1`, the residual activity is 102% (inactive).

Turning to `O=C1Nc2ccccc2/C1=C1/Nc2ccccc2/C1=N\OCCC(O)CO` (configuration not stated), the residual activity was 69% (inactive).

For the compound `COc1cc2ncnc(Nc3ccc(NC(=O)c4ccccc4)cc3)c2cc1OC`, the residual activity is 110% (inactive).

With `Ic1cccc(CSc2nnc(-c3ccncc3)o2)c1`, the residual activity is 92% (inactive).

As for `O=C(Nc1cccc(Nc2cc(Nc3cccc(C(F)(F)F)c3)ncn2)c1)C1CC1`, the residual activity is 107% (inactive).

`N#CC(C#N)=C(N)/C(C#N)=C/c1ccc(O)cc1`: the residual activity was 100% (inactive).

As to `O=Nc1c(-c2c(O)[nH]c3ccccc23)[nH]c2ccccc12`, the residual activity was 71% (inactive).

Consider `CN(C)CCCn1cc(C2=C(c3c[nH]c4ccccc34)C(=O)NC2=O)c2ccccc21`, for which the residual activity was 119% (inactive).

Turning to `O=C1Nc2cc(Br)ccc2/C1=C1/Nc2ccccc2/C1=N\O`, the residual activity was 94% (inactive).

On to `O=C1NC(=O)/C(=C/c2ccc3c(c2)OC(F)(F)O3)S1`, for which the residual activity is 112% (inactive).

`CC(=O)c1ccc(N2CCOCC2)cc1O`: the residual activity was 107% (inactive).

As to `Nc1n[nH]c2nnc(-c3c(-c4ccccc4)nn4ccccc34)cc12`, the residual activity was 89% (inactive).

For the compound `Nc1nc(Nc2ccc(S(N)(=O)=O)cc2)nn1C(=S)Nc1c(F)cccc1F`, the residual activity is 84% (inactive).

Regarding `Cn1cnc2cc3c(Nc4cccc(Br)c4)ncnc3cc21`, the residual activity was 98% (inactive).

For the next assay the target is unchanged. Conditions: at 10 µM.
With `c1ccc(-c2n[nH]cc2-c2ccnc3ccccc23)nc1`, the residual activity came to 67%.

Consider `Cn1nc2c3c(cccc31)C(=O)c1ccccc1-2`, for which the residual activity was determined as 77%.

Consider `COc1ccc(CNc2nc(N(CCO)CCO)nc3c2ncn3C(C)C)cc1`, for which the residual activity was 46%.

Consider `CO[C@@H]1[C@H](N(C)C(=O)c2ccccc2)C[C@H]2O[C@]1(C)n1c3ccccc3c3c4c(c5c6ccccc6n2c5c31)C(=O)NC4`, for which the residual activity was 94%.

Regarding `Cc1cccc(-c2[nH]c(C(C)(C)C)nc2-c2ccc3c(c2)OCO3)n1`, the residual activity came to 71%.

As to `Cc1cc2ncc(-c3ccccc3)nc2cc1C`, the residual activity came to 96%.

In the case of `O=C1c2ccccc2-[n+]2ccc3c([nH]c4ccccc43)c21`, the residual activity was found to be 92%.

Take `Cc1ccc(S(=O)(=O)/C=C/C#N)cc1`: the residual activity was 97%.

With `c1ccc2c(-c3ccncc3)c[nH]c2c1`, the residual activity came to 88%.

Consider `Cc1cncc2cccc(S(=O)(=O)N3CCCN(C(=O)CN)C[C@H]3C)c12`, for which the residual activity turned out to be 66%.

As for `c1ccc(-c2n[nH]c3c2oc2ccccc23)cc1`, the residual activity came to 77%.

Regarding `CO[C@H]1C[C@@H]2CC[C@@H](C)[C@@](O)(O2)C(=O)C(=O)N2CCCC[C@H]2C(=O)O[C@H]([C@H](C)C[C@@H]2CC[C@@H](O)[C@H](OC)C2)CC(=O)[C@H](C)/C=C(\C)[C@@H](O)[C@@H](OC)C(=O)[C@H](C)C[C@H](C)/C=C/C=C/C=C/1C`, the residual activity is 97%.

`Nc1cccc(-c2cc3c(Oc4cccc(O)c4)ncnc3[nH]2)c1`: the residual activity was 89%.

In the case of `COc1ccc(S(=O)(=O)N(CCO)c2ccccc2CN(C)C/C=C/c2ccc(Cl)cc2)cc1`, the residual activity stood at 80%.

For `O=C1Nc2ccccc2/C1=C1/Nc2ccccc2/C1=N\OCCC(O)CO` (configuration not stated), the residual activity amounted to 26%.

As for `COc1cc2ncnc(Nc3ccc(NC(=O)c4ccccc4)cc3)c2cc1OC`, the residual activity came out at 55%.

On to `N#Cc1cnc2cnc(NCc3cccnc3)cc2c1Nc1ccc(F)c(Cl)c1`, for which the residual activity was 93%.

Regarding `Ic1cccc(CSc2nnc(-c3ccncc3)o2)c1`, the residual activity was determined as 79%.

Regarding `O=C(Nc1cccc(Nc2cc(Nc3cccc(C(F)(F)F)c3)ncn2)c1)C1CC1`, the residual activity is 77%.

Turning to `O=[N+]([O-])c1ccc(-c2nc(-c3ccc(F)cc3)c(-c3ccncc3)[nH]2)cc1`, the residual activity came to 93%.

Regarding `N#CC(C#N)=C(N)/C(C#N)=C/c1ccc(O)cc1`, the residual activity came to 94%.

Turning to `O=Nc1c(-c2c(O)[nH]c3ccccc23)[nH]c2ccccc12`, the residual activity stood at 28%.

On to `CN(C)CCCn1cc(C2=C(c3c[nH]c4ccccc34)C(=O)NC2=O)c2ccccc21`, for which the residual activity worked out at 76%.

As for `O=C1Nc2cc(Br)ccc2/C1=C1/Nc2ccccc2/C1=N\O`, the residual activity came to 90%.

Consider `O=C1NC(=O)/C(=C/c2ccc3c(c2)OC(F)(F)O3)S1`, for which the residual activity came to 97%.

With `CC(=O)c1ccc(N2CCOCC2)cc1O`, the residual activity was found to be 96%.

In the case of `Nc1n[nH]c2nnc(-c3c(-c4ccccc4)nn4ccccc34)cc12`, the residual activity was determined as 68%.

On to `Nc1nc(Nc2ccc(S(N)(=O)=O)cc2)nn1C(=S)Nc1c(F)cccc1F`, for which the residual activity turned out to be 37%.

For the compound `Cn1cnc2cc3c(Nc4cccc(Br)c4)ncnc3cc21`, the residual activity is 95%.
